Screening results (PubChem)
p53ts 39C kill: kills p53ts cells at the nonpermissive temperature. 1.5% of 130,000 active. Potency, µM (top dose mostly 46.1 µM), for the others: at the top dose activity change, negative = cell killing, usual class: cytotoxic. H1299-p53A138V viability at 39C, ATP luminescence, 24 h; also: % is scaled to controls: 0 for no effect and ±100 for the full control effect; nearly all actives have a fitted effect of over 55% in size
p53ts 32C kill: cytotoxicity in p53ts cells at permissive temperature | H1299-p53A138V at 32C, ATP luminescence viability, 24 h | Potency, µM (doses to about 46.1 µM), inactives show at the highest dose activity change, negative = cytotoxicity, usual class: cytotoxic | 0.93% of 130,000 active | AID 924;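 also: 0% = DMSO and -100% = full killing by reference compound; nearly all actives have a fitted effect of over 55% in size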
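ATP-content luminescence (ATPlite) read-out after 24 h compound exposure at 32C in H1299-p53A138V cells (600/well). Tested up to 46 uM. Normalized to DMSO (0%) and 100 uM tamoxifen (100% killing); Hill-fit AC50.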
IkB signaling: inhibitors of IkB signaling in ABC-DLBCL cells | Potency, µM (top dose mostly 57.1 µM), inactives show top-dose IkBa stabilization activation | 0.04% of 110,000 active | ABC-DLBCL IkBa-CBG/CBR dual luciferase ratio, 4 h; response scale: scaled: untreated 0%, proteasome inhibitor 100%; active = well fitted curve in the direction sought with a large enough effect in the signal ratio, not every such curve was filed as active; inconclusive = small, poorly fitted or top-dose-only effect, or a change in a side signal; the % refers to the signal ratio;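 also: the direction sought is a rising ratio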
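Luminescence ratio of IκBα-fused green versus native red beetle luciferase in OCI-Ly3 cells, 4 h post-doxycycline with compound; red signal alone, scaled from basal (0%) to zero light (-100%), flagged nonspecific or cytotoxic effects.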
Peg3 imprint: induces erasure of genomic imprints in mouse ES cells | mouse ES Peg3-LacZ reporter, beta-gal luminescence, 40 h | 0.02% of 110,000 active | Potency, µM (titrated, usually from 60.7 µM), for inactives: at the top dose activity change, positive = activation, most hits filed as activators | AID 1948
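Each well holds 300 Peg3LacZ-Neo (maternal) female ES cells incubated 40 h at 37C, 5% CO2. LacZ is measured by BetaGlo luminescence, with AC50 and maximum efficacy derived from dose-response curves.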
An asterisk follows results filed as active; u = inconclusive; x = no result given; ! = not active in a repeat; [ ] = another dose, or the depositor's remark. This is a sample that favours compounds with a hit; in the whole collection about 1.6% have one here. Unless noted, calls follow the shape of the dose curve; as a rule, active = well fitted curve in the direction sought with a large enough effect; inconclusive = small, poorly fitted or top-dose-only effect, or another doubt; inactive = no such curve, though single readings can be large; an effect the other way counts as inactive or inconclusive. Potency is read from the fitted curve at half-maximal effect.

SMILES | p53ts 39C kill | p53ts 32C kill | IkB signaling | Peg3 imprint
O=S(=O)(NCCO)c1cc[c]([Sb])cc1 | x | x | x | -5%[10.9 µM]
Cc1cccn2c(=O)cc(COc3cccc(NC(=O)COc4ccc(F)cc4)c3)nc12 | 7.9µM* | u | u | -6%[10.9 µM]
C[CH2][Hg][S]c1ccccc1C(=O)O | 1.3µM* | 1µM* | x | -88%
CCC(C)C(=O)c1c(O)c(C)c2oc3c(C)c(O)c(C(=O)C(C)CC)c(O)c3c2c1O (centres undefined) | 13µM* | 13µM* | x | 6%
CN1CC[C@]2(C)c3cc(O)ccc3N(C)[C@@H]12 | 25µM* | 20µM* | u | -5%[16.8 µM]
COc1cc2c(cc1OC)-c1c(O)c(OC)cc3c1[C@H](C2)N(C)CC3 | u | 32µM* | x | -13%
C(=C/c1ccccc1)/CN1CCN(CCOC(c2ccccc2)c2ccccc2)CC1 | 32µM* | -19% | u | -19%
CC[n+]1c(-c2ccccc2)c2cc(N)ccc2c2ccc(N)cc21 | 2.5µM* | 4µM*! | u | -63%
CCCCC[CH2][Hg][S]C1=C2N=CNC2NC(N)=N1 (centres undefined) | x | x | x | -69%[10.9 µM]
CN1CC[C@@]2(C)c3cc(O)ccc3N(C)C12 (some centres undefined) | x | x | x | -64%
CN[C@@H]1C[C@@H](c2ccc(Cl)c(Cl)c2)c2ccccc21 | 13µM* | 20µM* | -7% | -38%
CCCCCCC(C)(C)c1ccc([C@@H]2C[C@H](O)CC[C@@H]2CCCO)c(O)c1 | 6.3µM* | 13µM* | u | -24%
CC[C@H](CO)NC(=O)[C@@H]1C=C2c3cccc4[nH]cc(c34)C[C@@H]2N(C)C1 | 4% | -6% | 2% | x
CC1CC[C@@]2(OC1)OC1C(O)C3C4CC[C@H]5CC(O[C@@H]6O[C@@H](CO)[C@H](OC7OC(CO)C(O)C(OC8OCC(O)C(O)[C@H]8O)[C@@H]7O[C@@H]7OC(CO)[C@H](O)[C@@H](O[C@@H]8OC(CO)C(O)C(O)C8O)C7O)C(O)C6O)C(O)C[C@]5(C)C4CC[C@]3(C)C1C2C (some centres undefined) | 6.3µM* | 6.3µM* | x | -37%
CCOC(=O)c1ccc(N2C(=O)c3n[nH]c(-c4cccs4)c3C2c2ccc(C(C)(C)C)cc2)cc1 (centres undefined) | 16µM* | u | u | -16%[10.9 µM]
Cc1ccc(-c2nc(S(=O)(=O)c3ccccc3)c(SCC(=O)NC3CCCCC3)o2)cc1 | 1.6µM* | -28% | 3% | -10%[10.9 µM]
NC1=NC([S][Hg][c]2ccc(N)cc2)c2ncn([C@@H]3O[C@H](CO)[C@@H](O)[C@@H]3O)c2N1 (some centres undefined) | x | x | x | 4%[10.9 µM]
COc1ccc(C(=O)O)cc1OC | -3% | -18% | x | -1%
O=S1OCC2C(CO1)C1(Cl)C(Cl)=C(Cl)C2(Cl)C1(Cl)Cl (centres undefined) | -6% | 20% | 3% | -9%
[O]=[Cr](=[O])([OH])[O][Cr](=[O])(=[O])[OH] | 10µM* | -5%[1.84 µM] | 6% | -18%
COc1ccc2c(c1)-c1nc(NC(=O)c3ccc(Cl)cc3)sc1CC2 | 10µM* | u | 0% | -7%[10.9 µM]
CC1CC[C@@]2(OC1)O[C@@H]1[C@@H](O)[C@H]3C4CC[C@H]5C[C@@H](O[C@@H]6O[C@H](CO)[C@H](O[C@@H]7O[C@H](CO)[C@@H](O)[C@H](O[C@@H]8OC[C@@H](O)[C@H](O)[C@H]8O)[C@H]7O[C@@H]7O[C@H](CO)[C@@H](O)[C@H](O[C@@H]8O[C@H](CO)[C@@H](O)[C@H](O)[C@H]8O)[C@H]7O)[C@H](O)[C@H]6O)[C@H](O)C[C@]5(C)C4CC[C@]3(C)[C@H]1[C@@H]2C (some centres undefined) | 13µM* | 13µM* | x | -22%
CNc1ccccc1C(=O)O | 6% | -6% | x | -9%
Cc1cc[c]([Sb]2[O]C([C@H](O)[C@H](O)C(=O)O)[C@@H](CO)[O]2)cc1 (some centres undefined) | x | x | x | -2%[10.9 µM]
CC(C)(COCC1CO1)COCC1CO1 (centres undefined) | 9% | 2%[1.84 µM] | 1% | 1%
SMILES | p53ts 39C kill | p53ts 32C kill | IkB signaling | Peg3 imprint
N[C@@H](Cc1cc(O)c(O)cc1O)C(=O)O | 9% | 8% | 1% | x
COc1cc2c(cc1OC)-c1c(O)c(OC)cc3c1[C@@H](C2)N(C)CC3 | x | x | 1%[11.4 µM] | x
CCn1nc(-c2cccs2)nc2c(=O)n(C)c(=O)nc1-2 | 4µM* | 2µM* | u | -94%
CCOC(=O)c1ccc(N2C(=O)c3n[nH]c(-c4cccs4)c3C2c2ccc(Cl)cc2Cl)cc1 (centres undefined) | u | u | u | -14%[10.9 µM]
C/C=C1\C[C@H](C)[C@](O)(CO)C(=O)OCC2=CCN3CC[C@@H](OC1=O)[C@@H]23 | x | x | 0%[11.4 µM] | x
c1ccc(C(OCCN2CCNCC2)c2ccccc2)cc1 | -18% | -5% | 0% | -24%
CCC(=O)OC1CCC2C3CCc4cc(O)ccc4C3CC[C@]12C (some centres undefined) | 10µM* | u | x | -35%
O=C(O)[C@@H]1[C@H](C(=O)O)[C@]2(Cl)C(Cl)=C(Cl)[C@@]1(Cl)C2(Cl)Cl | 1µM* | u | 3.2µM* | 2%[10.9 µM]
O=C(O)C[SH+]CC(=O)O.O=C(O)C[SH+]CC(=O)O.[Cu] | x | x | x | -10%[10.9 µM]
CC(=O)OC1C[C@H](O[C@@H]2C(O)C[C@H](O[C@@H]3C(O)C[C@@H](OC4CC[C@]5(C)C(CCC6C5CC(O)[C@@]5(C)C(C7=CC(=O)OC7)CC[C@@]65O)C4)OC3C)OC2C)O[C@H](C)[C@H]1O[C@H]1OC(CO)C(O)C(O)C1O (some centres undefined) | u | -28% | x | 1%
c1cc(OCC2CO2)cc(OCC2CO2)c1 (centres undefined) | 25µM* | -4%[1.84 µM] | u | 3%
O=C(O)c1cc(O)c(O)c(O)c1 | 10µM* | 13µM* | 0% | -94%
CN[C@@H]1C[C@H](c2ccc(Cl)c(Cl)c2)c2ccccc21 | 25µM* | 2% | u | -49%
C[C@H]1C2C=C[C@H]1[C@@H](C(=O)O)[C@@H]2c1c2ccc(=O)c(O)c-2oc2c(O)c(O)ccc12 | x | x | x | -15%[10.9 µM]
CNCCc1ccc(O)c(O)c1 | 20µM* | u | 0% | -44%
CCCCCCCCCCCCCC(=O)O[C@H]1[C@@H](C)[C@@]2(O)[C@@H](C=C(CO)C[C@]3(O)C(=O)C(C)=C[C@@H]23)C2C(C)(C)[C@]21OC(C)=O (some centres undefined) | 16µM* | u | u | x
O=C1C[C@@H]2OCC=C3CN4CC[C@]56c7ccccc7N1[C@H]5[C@@H]2[C@H]3C[C@@H]46 | x | x | 0%[11.4 µM] | x
CCC(=O)OC1CCC2C3CCC4=CC(=O)CC[C@@]4(C)C3CC[C@]12C (some centres undefined) | x | x | x | -15%
